We go through 13 compounds from PubChem BioAssay.

Activity calls are given as the source filed them.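 Rule for the calls, unless noted: active = fluorescence slope after compound addition differing from the mean of all screened samples at 99.7% confidence, in either direction; inactive = the rest.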

The nature of experiment [1]: inhibitors of TNFa-induced NFkB p65 translocation, primary screen, imaging, HUVEC, MLSMR starter and 10KST1 sets (AID 438;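 active = inhibition above 20% together with a positive visual image hit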;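 note: compound added about 3h40 before a 20 min TNFalpha stimulation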;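 for inhibition: signal is the nuclear over cytoplasmic p65 intensity ratio per well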). The settings on record: HUVEC TNFa-induced p65 nuclear translocation; cell count: measured here: nuclei count (cytotoxicity indicator), at 2.08 µM; inhibition: at 2 µM, stronger effect = higher value, 0% TNFa-plus-vehicle, 100% no-TNFa wells.
Experiment [2] in a line: inhibitors of mutant huntingtin aggregation, primary screen, imaging, exon1htt(103Q)mCFP cells, high-content imaging (AID 483;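 active = visual image review flags a hit and inhibition of aggregation exceeds 20%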;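 note: compound exposure lasted 3 days before fixation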;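 for nuclei count: percent of the per-plate median nuclei count of sample wells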). The settings on record: exon1htt(103Q)mCFP cell line, aggregate imaging, at 2 µM; inhibition of aggregation: stronger effect = higher value; nuclei count: measured here: cell count, toxicity.
Experiment [3] can be described thus: inhibitors of E-selectin induction by TNFa, primary screen, imaging, HUVEC, immunofluorescence, MLSMR starter and 10KST1 sets (AID 487;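 active = visually confirmed hit in the image check and inhibition above 20%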;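 for inhibition: signal is fraction of cell area covered by stained E-selectin grains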;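 for nuclei count: 100% = median nuclei count of all wells on the same plate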). The settings on record: HUVEC TNFalpha-induced E-selectin immunofluorescence imaging, at 2 µM; inhibition: stronger effect = higher value; nuclei count: measured here: cell number, toxicity.
Experiment [4] concerns the target Voltage-gated potassium channel subunit beta-2 (Rattus norvegicus) (UniProt P62483). Kind of experiment: KvBeta enzyme negative modulators, primary screen, biochemical, NADPH fluorescence (AID 622;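 active = fluorescence slope higher than the sample average by over 3 SD, cut at about -0.22 in these data, passing the limit was not always enough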;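 note: slope of raw intensity against log time taken from 70 to 1610 s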). The settings on record: recombinant KvBeta, 4-cyanobenzaldehyde reduction, at 10 µM, stronger effect = higher value.
Experiment [5] shares this target. Kind of experiment: KvBeta positive modulators, primary screen, biochemical, NADPH fluorescence (AID 623;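 active = NADPH fluorescence slope more negative than the mean of all samples by about 3 SD, 99.7% confidence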;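 note: fluorescence intensity change per second fitted from 20 to 320 s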). The settings on record: Recombinant KvBeta, NADPH fluorescence decrease slope, 10 min; at 10 µM; stronger effect = lower value.
Experiment [6] addresses Alpha-2C adrenergic receptor (Homo sapiens) (UniProt P18825). Kind of experiment: modulators of alpha2C/GIRK thallium flux, primary screen, cell-based, HEK293 alpha2C/GIRK1/2 (AID 624).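 Note: slope of fluorescence ratio to pre-addition baseline per second over 15 to 24 s.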 The settings on record: thallium flux BTC fluorescence, at 10 µM, actives lie on both sides.
Experiment [7] can be described thus: inhibitors of Sendai virus-induced IRF3 signaling, primary screen, TLR/RLR signaling modifier project, cell-based, Sendai virus stimulus, luciferase, 10K MLSCN set (AID 602276;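 active = inhibition at or above 50% at 10 µM; inactive = inhibition below 50%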;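 note: firefly luciferase from ISG56 promoter only with Renilla not read in this screen; 0% = Sendai virus plus DMSO and 100% = medium plus DMSO without virus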). The settings on record: HEK293 RL24 IRF3 luciferase reporter, at 10 µM, stronger effect = higher value. On the technique in general: Reporter assays use an easily measured gene product as a stand-in for the process of interest.

The nature of experiment [8]: inhibitors of poly I:C-induced TLR3 signaling, primary screen, cell-based, poly I:C stimulus, luciferase, 10K MLSCN set (AID 602277;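 active = inhibition of the reporter signal at or above 50%; inactive = inhibition below 50%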). The settings on record: HEK293-TLR3 RL24 IRF3 luciferase reporter, at 10 µM, stronger effect = higher value.

Alpha-2C adrenergic receptor (Homo sapiens), sequence (P18825 whole entry, looked up): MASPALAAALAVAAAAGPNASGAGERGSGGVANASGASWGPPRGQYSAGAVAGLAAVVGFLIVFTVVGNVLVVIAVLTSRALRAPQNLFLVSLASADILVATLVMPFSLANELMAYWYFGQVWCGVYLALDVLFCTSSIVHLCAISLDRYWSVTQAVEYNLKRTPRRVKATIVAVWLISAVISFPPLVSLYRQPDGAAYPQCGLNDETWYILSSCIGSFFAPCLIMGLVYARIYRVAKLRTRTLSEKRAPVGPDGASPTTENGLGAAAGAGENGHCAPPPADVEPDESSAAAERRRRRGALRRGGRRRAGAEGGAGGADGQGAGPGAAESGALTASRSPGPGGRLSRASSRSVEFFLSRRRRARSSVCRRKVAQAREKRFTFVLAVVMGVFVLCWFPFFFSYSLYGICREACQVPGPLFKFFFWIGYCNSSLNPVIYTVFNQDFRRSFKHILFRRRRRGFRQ
Voltage-gated potassium channel subunit beta-2 (Rattus norvegicus), sequence (P62483 whole entry, looked up): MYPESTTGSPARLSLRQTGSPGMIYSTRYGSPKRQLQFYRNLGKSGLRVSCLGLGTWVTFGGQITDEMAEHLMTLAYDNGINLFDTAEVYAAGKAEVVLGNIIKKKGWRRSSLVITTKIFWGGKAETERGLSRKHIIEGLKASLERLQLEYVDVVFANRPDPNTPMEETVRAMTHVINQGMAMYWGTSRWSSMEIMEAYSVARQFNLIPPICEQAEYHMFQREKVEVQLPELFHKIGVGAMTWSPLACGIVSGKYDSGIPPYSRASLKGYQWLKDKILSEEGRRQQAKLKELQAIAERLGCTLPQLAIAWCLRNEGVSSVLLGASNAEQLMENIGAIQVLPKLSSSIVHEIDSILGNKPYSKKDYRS

In general, inhibition refers to the relative decrease from the control value, in per cent. Consider `CCN(CC)c1nc2nonc2nc1N(CC)CC`, for which the cell count in experiment [1] was 314. Moreover, the inhibition in experiment [1] was -11.8% (inactive); in experiment [3], -12.1% (inactive); in experiment [7] it was 14.3% (inactive); in experiment [8] it was 21.8% (inactive). In addition, the inhibition of aggregation in experiment [2] is -1.5% (inactive). Also, the nuclei count worked out at 100% in experiment [2] and 94.7% in experiment [3]. In addition, the fluorescence slope in experiment [4] is -0.446 (inactive). The NADPH fluorescence slope in experiment [5] is -5.6e-05 (inactive). The slope in experiment [6] was 0.00553 (inactive).
For the compound `Cc1ccc2nc(NC(=O)CN(C)S(=O)(=O)c3cccc4nsnc34)sc2c1`, in experiment [1], the cell count came out at 379. Besides, the inhibition in experiment [1] is -5.3% (inactive); in experiment [3], -38.2% (inactive); in experiment [7], 32.6% (inactive); in experiment [8] it was 25% (inactive). Further, in experiment [2], the inhibition of aggregation is -0.2% (inactive). Also, the nuclei count in experiment [2] worked out at 113%; in experiment [3] it was 101%. The fluorescence slope in experiment [4] was -0.41 (inactive). Further, in experiment [5], the NADPH fluorescence slope was -4.4e-05 (inactive). The slope in experiment [6] is 0.00524 (inactive).
In the case of `CCN(C(=O)c1cn(C)c(=O)c2cc(OC)c(OC)cc12)c1ccccc1C`, the cell count in experiment [1] was determined as 175. Further, the inhibition in experiment [1] was 0.3% (inactive); in experiment [3], -21.1% (inactive); in experiment [7], 0.738% (inactive); in experiment [8], 16.5% (inactive). Also, the inhibition of aggregation in experiment [2] was 12.8% (inactive). In addition, the nuclei count was 94.1% in experiment [2] and 114% in experiment [3]. The fluorescence slope in experiment [4] is -0.59 (inactive). Besides, the NADPH fluorescence slope in experiment [5] was -2.6e-05 (inactive). For the same compound, in experiment [6], the slope was 0.00574 (inactive).
Turning to `CC(C)OC(=O)CSc1nc2cccnc2n1C1CCCCC1`, the cell count in experiment [1] was 267. Further, the inhibition was -9.7% (inactive) in experiment [1], -25.1% (inactive) in experiment [3], 11.2% (inactive) in experiment [7] and 17.9% (inactive) in experiment [8]. The inhibition of aggregation in experiment [2] is -18.5% (inactive). Besides, the nuclei count in experiment [2] came to 78.8%; in experiment [3], 106%. Moreover, in experiment [4], the fluorescence slope is -0.592 (inactive). The NADPH fluorescence slope in experiment [5] was -5.3e-05 (inactive). Also, the slope in experiment [6] was 0.00357 (inactive).
On to `O=C(O)CCn1c(=O)c2ccccc2c2ccccc2c1=O`, for which the cell count in experiment [1] turned out to be 557. Further, the inhibition in experiment [1] was 1% (inactive); in experiment [3] it was 10.2% (inactive); in experiment [7] it was -4.94% (inactive); in experiment [8] it was -9.95% (inactive). In experiment [2], the inhibition of aggregation is -13.6% (inactive). The nuclei count in experiment [2] came out at 118%; in experiment [3], 101%. Further, the fluorescence slope in experiment [4] is -0.537 (inactive). Further, the NADPH fluorescence slope in experiment [5] was 7e-06 (inactive). The slope in experiment [6] is 0.00528 (inactive).
`CC(=O)c1cc(Cl)ccc1OC(=O)c1ccco1`: in experiment [1], the cell count is 475. Moreover, the inhibition is 0.5% (inactive) in experiment [1], -48.1% (inactive) in experiment [3], 18.4% (inactive) in experiment [7] and 21% (inactive) in experiment [8]. Further, the inhibition of aggregation in experiment [2] is -8.1% (inactive). The nuclei count in experiment [2] is 106%; in experiment [3], 124%. Further, the fluorescence slope in experiment [4] is -0.475 (inactive). Moreover, the NADPH fluorescence slope in experiment [5] was -9e-05 (inactive). The slope in experiment [6] was 0.00476 (inactive).
In the case of `CCC1Oc2ccc(C)cc2N(CC(=O)NCCCN2CCCCC2CC)C1=O` (stereo not drawn), the cell count in experiment [1] amounted to 651. The inhibition in experiment [1] was -3.9% (inactive); in experiment [3], -34.9% (inactive); in experiment [7] it was 16.8% (inactive); in experiment [8], 38.8% (inactive). For the same compound, in experiment [2], the inhibition of aggregation was 26.7% (inactive). The figures for the nuclei count in experiment [2] and in experiment [3] were 109% and 101%, respectively. The fluorescence slope in experiment [4] was -0.41 (inactive). The NADPH fluorescence slope in experiment [5] was 2.7e-05 (inactive). The slope in experiment [6] is 0.0055 (inactive).
As to `CCOC(=O)c1[nH]c2ccccc2c1NC(=O)C(CC)CC`, the cell count in experiment [1] was determined as 689. Moreover, the inhibition in experiment [1] is -10.7% (inactive); in experiment [3] it was -11% (inactive); in experiment [7], 12.4% (inactive); in experiment [8], 40.3% (inactive). The inhibition of aggregation in experiment [2] is -18.7% (inactive). In addition, the nuclei count in experiment [2] amounted to 118%; in experiment [3], 107%. Also, the fluorescence slope in experiment [4] is -0.466 (inactive). The NADPH fluorescence slope in experiment [5] was -3.3e-05 (inactive). In experiment [6], the slope was 0.00668 (inactive).
For `Cc1ccc(C)c(S(=O)(=O)C(C#N)c2nc3ccccc3nc2N2CC(C)OC(C)C2)c1` (stereo not drawn), the cell count in experiment [1] amounted to 358. The inhibition in experiment [1] was -4.1% (inactive); in experiment [3], -84.3% (inactive); in experiment [7] it was 32.7% (inactive); in experiment [8], 2.87% (inactive). For the same compound, the inhibition of aggregation in experiment [2] is -3.8% (inactive). The nuclei count in experiment [2] is 103%; in experiment [3] it was 125%. Also, the fluorescence slope in experiment [4] is -0.494 (inactive). Further, the NADPH fluorescence slope in experiment [5] is -1.6e-06 (inactive). Also, the slope in experiment [6] is 0.00382 (inactive).
`CCN(CC)CCN1C(=O)C(=O)/C(=C(/O)c2c(C)[nH]c(C(=O)OC)c2C)C1c1ccccc1OC` (stereo not drawn): the cell count in experiment [1] came out at 280. The inhibition is 1% (inactive) in experiment [1], -11.7% (inactive) in experiment [3], 7.54% (inactive) in experiment [7] and 34.9% (inactive) in experiment [8]. Also, the inhibition of aggregation in experiment [2] was -20.7% (inactive). The nuclei count stood at 109% in experiment [2] and 101% in experiment [3]. Besides, the fluorescence slope in experiment [4] is -0.454 (inactive). Further, the NADPH fluorescence slope in experiment [5] was -4.2e-05 (inactive). Further, the slope in experiment [6] was 0.00204 (inactive).
Turning to `CC(=O)c1cnc2cc(-c3ccccc3)nn2c1C`, in experiment [1], the cell count was found to be 283. Moreover, the inhibition in experiment [1] was 7.2% (inactive); in experiment [3] it was -84.1% (inactive); in experiment [7] it was -65.5% (inactive); in experiment [8], -115% (inactive). In addition, the inhibition of aggregation in experiment [2] is 26.1% (inactive). For the same compound, the nuclei count in experiment [2] came out at 84.2%; in experiment [3] it was 97.5%. Moreover, the fluorescence slope in experiment [4] was -0.343 (inactive). Besides, the NADPH fluorescence slope in experiment [5] is -5.4e-05 (inactive). Besides, the slope in experiment [6] is 0.00763 (inactive).
For `COc1cccc(C(=O)Nc2cc(C)c3c(=O)oc4ccccc4c3n2)c1`, the cell count in experiment [1] was 526. The inhibition was 0.3% (inactive) in experiment [1], -0.1% (inactive) in experiment [3], 10.3% (inactive) in experiment [7] and 22.2% (inactive) in experiment [8]. Further, the inhibition of aggregation in experiment [2] was 9.3% (inactive). For the same compound, the nuclei count turned out to be 93.9% in experiment [2] and 92.8% in experiment [3]. Further, the fluorescence slope in experiment [4] is -0.429 (inactive). Moreover, the NADPH fluorescence slope in experiment [5] was -3.7e-05 (inactive). In experiment [6], the slope was 0.00602 (inactive).
As to `COc1cc(OC)c(NC(=O)c2ccco2)cc1Cl`, in experiment [1], the cell count is 363. For the same compound, the inhibition is 2.2% (inactive) in experiment [1], -1.1% (inactive) in experiment [3], 21.8% (inactive) in experiment [7] and 35% (inactive) in experiment [8]. The inhibition of aggregation in experiment [2] is 12.2% (inactive). Besides, the nuclei count in experiment [2] was determined as 110%; in experiment [3], 106%. Moreover, in experiment [4], the fluorescence slope was -0.407 (inactive). Further, in experiment [5], the NADPH fluorescence slope is -4.6e-05 (inactive). In experiment [6], the slope is 0.00173 (inactive).
